Experimental data as given in PubChem BioAssay (NCATS).
Where “and” joins values, the source holds several entries; their conditions need not be identical. Equal entries are not always repeated. Records with an inconclusive call do not appear. Where a call stands in place of a potency, no number is given. Calls of active or inactive are those of the source. The call rests on the fitted dose curve; in most records, active means well fitted inhibition curve with a large enough effect; inconclusive means small, poorly fitted or top-dose-only effect; inactive means flat fitted curve, though single readings scatter.

Each molecule was assayed on HACAT (assay: qHTS assay to identify novel small-molecules to repurpose for Merkel cell carcinoma treatment (AID 1296009; further: nearly all actives have a fitted effect of over 60% in size)). Details: MCC and control cell lines, CellTiter-Glo viability, 72 h; at 44.8 µM (top of the series) unless noted.
Procedure, shortened: (§1)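 Cell viability measured by CellTiter-Glo following 72 hr compound treatment at 37 degree celsius, with NPC and MIPE libraries tested in 8- and 11-point concentration series.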
Potency means the concentration at half of the fitted maximal effect.

| Structure (SMILES) | outcome |
| --- | --- |
| COc1cccc(N(C)C(=S)Oc2ccc3c(c2)CCCC3)n1 | inactive |
| COc1nc(N)nc2c1ncn2[C@@H]1O[C@H](CO)[C@@H](O)[C@@H]1O | inactive |
| COc1cc(NS(=O)(=O)c2ccc(N)cc2)nc(OC)n1 | inactive |
| O=C(NCC1CN(c2ccc(N3CCOCC3=O)cc2)C(=O)O1)c1ccc(Cl)s1 (stereo not given) | inactive |
| CC(C)NCC(O)c1ccc(NS(C)(=O)=O)cc1 (stereo not given) | inactive |
| COc1c(N2CCNC(C)C2)c(F)cc2c(=O)c(C(=O)O)cn(C3CC3)c12 (stereo not given) | inactive |
| CCCCS(=N)(=O)CCC(N)C(=O)O (stereo not given) | inactive |
| Cc1oc(=O)oc1CN1CCN(c2cc3c(cc2F)c(=O)c(C(=O)O)c2n3C(C)S2)CC1 (stereo not given) | inactive |
| CCOC(=O)[C@H](CCc1ccccc1)N[C@H]1CCc2ccccc2N(CC(=O)O)C1=O | inactive |
| O=C(O)c1cn(C2CC2)c2cc(N3CCNCC3)c(F)cc2c1=O | inactive |

These molecules were tested on MCC-13 in the same assay as above. Details: MCC and control cell lines, CellTiter-Glo viability, 72 h; series mostly up to 46 µM.
Procedure, shortened: as §1

| Structure (SMILES) | Potency |
| --- | --- |
| CC(N)C12CC3CC(CC(C3)C1)C2 (stereo not given) | inactive |
| COc1cccc(N(C)C(=S)Oc2ccc3c(c2)CCCC3)n1 | inactive |
| NC(=O)c1cccc(N)c1 | inactive |
| O=c1oc2c(O)c(O)cc3c(=O)oc4c(O)c(O)cc1c4c23 | inactive |
| Nc1nc(=S)c2[nH]cnc2[nH]1 | 4.22 µM (active) |
| N[C@@H](C(=O)N[C@@H]1C(=O)N2C(C(=O)O)=C(Cl)CS[C@H]12)c1ccccc1 | inactive |
| CC(C)C[C@H](NC(=O)[C@H](CCc1ccccc1)NC(=O)CN1CCOCC1)C(=O)N[C@@H](Cc1ccccc1)C(=O)N[C@@H](CC(C)C)C(=O)[C@@]1(C)CO1 | 84.1 nM (active) and 418 nM (active) |
| NC(=O)c1ccc2[nH]ccc2c1 | inactive |
| COC(c1ccccc1)(c1ccccc1)[C@H](Oc1nc(C)cc(C)n1)C(=O)O | inactive |
| COc1nc(N)nc2c1ncn2[C@@H]1O[C@H](CO)[C@@H](O)[C@@H]1O | inactive |
| CCN(CC)CCn1c(=O)c(Cc2ccc(OC)cc2)nc2ccccc21 | inactive |
| COc1cc(NS(=O)(=O)c2ccc(N)cc2)nc(OC)n1 | inactive |
| O=C(NCC1CN(c2ccc(N3CCOCC3=O)cc2)C(=O)O1)c1ccc(Cl)s1 (stereo not given) | inactive |
| CN(C)c1ccc(C(=C2C=CC(=[N+](C)C)C=C2)c2ccc(N(C)C)cc2)cc1 | 750 nM (active) and 743 nM (active) |
| CC1=C(C(=O)O)N2C(=O)[C@@H](NC(=O)C(N)c3ccccc3)[C@H]2SC1 (stereo not given in full) | inactive |
| CCN1CCCC1CNC(=O)c1cc(S(N)(=O)=O)ccc1OC (stereo not given) | inactive |
| CC(C)NCC(O)c1ccc(NS(C)(=O)=O)cc1 (stereo not given) | inactive |
| CC(C)C1CCC(C(=O)N[C@H](Cc2ccccc2)C(=O)O)CC1 (stereo not given in full) | inactive |
| COc1c(N2CCNC(C)C2)c(F)cc2c(=O)c(C(=O)O)cn(C3CC3)c12 (stereo not given) | inactive |
| CC(C)(C)NC(=O)[C@H]1CC[C@H]2[C@@H]3CC[C@H]4NC(=O)C=C[C@]4(C)[C@H]3CC[C@]12C | inactive |
| Nc1nc(N)nc(-c2cc(Cl)ccc2Cl)n1 | inactive |
| CCCCOc1ccc(CC(=O)NO)cc1 | inactive |
| NCCCC(O)(P(=O)(O)O)P(=O)(O)O | inactive |
| COc1cc2ncnc(Nc3cccc(Cl)c3)c2cc1OC | inactive |
| Cc1oc(=O)oc1CN1CCN(c2cc3c(cc2F)c(=O)c(C(=O)O)c2n3C(C)S2)CC1 (stereo not given) | inactive |
| O=C(O)C1CCCN(CCC=C(c2ccccc2)c2ccccc2)C1 (stereo not given) | inactive |
| CC[C@H](C)C(=O)O[C@H]1C[C@@H](C)C=C2C=C[C@H](C)[C@H](CC[C@@H]3C[C@@H](O)CC(=O)O3)[C@H]21 | 21.1 µM (active) |
| CNC1CCCN(c2c(F)cc3c(=O)c(C(=O)O)cn(C4CC4)c3c2OC)C1 (stereo not given) | inactive |
| CCOC(=O)[C@H](CCc1ccccc1)N[C@H]1CCc2ccccc2N(CC(=O)O)C1=O | inactive |
| O=C(O)c1cn(C2CC2)c2cc(N3CCNCC3)c(F)cc2c1=O | inactive |
